Test results taken from PubChem BioAssay (EPA / NIEHS).
Inconclusive results are not listed. Activity calls are given as the source filed them. Rule for the calls, unless noted: active = hit-call score of the fitted dose curve at least 0.9, where 1 is the maximum; inconclusive = response in the unintended direction; inactive = score below 0.9.

Experiments:
[1] = TOX21_p53_BLA_p2_viability: Viability Assessment in the Tox21 HCT-116 p53 Agonism Beta-lactamase Assay, Phase 2 (AID 2283591);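 note: actives lower the ATP signal meaning cytotoxicity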
How it was run: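 HCT116 p53-bla cells, 4000/well, dosed after 5 h plating (217-fold dilution of DMSO stocks) and incubated 16 h at 37C. Viability taken as cellular ATP by CellTiter-Glo luminescence after 30 min RT; signal loss marks cytotoxicity.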

[2] = target: Cellular tumor antigen p53 (Homo sapiens) (UniProt P04637); assay: TOX21_p53_BLA_p2_ratio: Tox21 HCT-116 p53 Agonism Beta-lactamase Assay, Ratio, Phase 2 (AID 2283592)
Cellular tumor antigen p53 (Homo sapiens), sequence (P04637 whole entry, looked up): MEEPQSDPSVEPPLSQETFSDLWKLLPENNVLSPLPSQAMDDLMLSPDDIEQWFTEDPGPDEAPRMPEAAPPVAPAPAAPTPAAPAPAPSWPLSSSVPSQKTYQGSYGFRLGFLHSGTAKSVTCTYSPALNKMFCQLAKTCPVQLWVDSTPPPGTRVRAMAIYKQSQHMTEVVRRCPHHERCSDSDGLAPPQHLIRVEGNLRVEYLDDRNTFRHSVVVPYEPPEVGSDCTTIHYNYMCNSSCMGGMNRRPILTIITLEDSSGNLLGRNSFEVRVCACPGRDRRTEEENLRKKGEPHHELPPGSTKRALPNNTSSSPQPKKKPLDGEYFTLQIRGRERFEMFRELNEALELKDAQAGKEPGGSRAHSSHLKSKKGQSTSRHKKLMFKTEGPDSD
How it was run: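 Ratio endpoint: beta-lactamase cleavage of CCF4-AM, blue (460 nm) over green (530 nm). HCT116 reporter line; 16 h treatment, 37C; substrate 2 h RT.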

[3] = TOX21_p53_BLA_p3_viability: Viability Assessment in the Tox21 HCT-116 p53 Agonism Beta-lactamase Assay, Phase 3 (AID 2283593);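 note: cells exposed to compound for 16 h before reading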
How it was run: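 HCT116 cells, 4000/well, dosed 5 h after plating by pin transfer (217-fold dilution from DMSO stock) and incubated 16 h at 37C, 5% CO2. Viability read as ATP luminescence with CellTiter-Glo after 30 min at room temperature.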

[4] = target: Cellular tumor antigen p53 (Homo sapiens) (UniProt P04637); assay: TOX21_p53_BLA_p3_ratio: Tox21 HCT-116 p53 Agonism Beta-lactamase Assay, Ratio, Phase 3 (AID 2283596)
How it was run: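 Cells were seeded at 4000/well, rested 5 h at 37C, then dosed with DMSO compound solutions (217-fold dilution) for 16 h. CCF4-AM substrate was loaded for 2 h at room temperature, and the 460/530 nm emission ratio was fitted for gain of signal versus DMSO.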

[5] = TOX21_p53_BLA_p4_viability: Viability Assessment in the Tox21 HCT-116 p53 Agonism Beta-lactamase Assay, Phase 4 (AID 2283597);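 note: hits lower the luminescence signal meaning cytotoxicity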
How it was run: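 Cytotoxicity was inferred from loss of CellTiter-Glo luminescence. HCT116 cells had been dosed with compounds after 5 h plating, incubated 16 h at 37C and 5% CO2, and exposed to the CCF4-AM substrate for 2 h.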

[6] = TOX21_p53_BLA_p5_viability: Viability Assessment in the Tox21 HCT-116 p53 Agonism Beta-lactamase Assay, Phase 5 (AID 2283600)
How it was run: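 Luciferase-coupled ATP quantitation of cells treated for 16 h (37C, 5% CO2) with test chemicals delivered in DMSO via a 217-fold dilution; 4000 cells/well; reagent incubated 30 min at room temperature before luminescence reading.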

[7] = target: Cellular tumor antigen p53 (Homo sapiens) (UniProt P04637); assay: TOX21_p53_BLA_p4_ratio: Tox21 HCT-116 p53 Agonism Beta-lactamase Assay, Ratio, Phase 4 (AID 2283601)
How it was run: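 HCT-116 p53 beta-lactamase reporter cells (4000/well) preincubated 5 h, then compound (217-fold dilution of DMSO stock) for 16 h at 37C. CCF4-AM substrate added 2 h at room temperature; 460/530 nm emission ratio fitted upward versus DMSO.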

[8] = CCTE_Harrill_HTTr_Viability_MCF7: CCTE's 6-hour Cell Viability Assessment for the High-Throughput Transcriptomics (HTTr) Platform, in MCF-7 cells cultured in DMEM + 10% fetal bovine serum, Harrill Lab (AID 2284010; active = hit-call score of the fitted dose curve at least 0.9, where 1 is the maximum; inactive = score below 0.9)
How it was run: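 Propidium iodide exclusion, imaged by high-content analysis, gauged viability after a six-hour exposure across eight concentrations. Cells were MCF-7 grown in DMEM with 10% fetal bovine serum; fits run in both directions against DMSO.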

[9] = TOX21_PR_BLA_Followup_Agonist_viability: Viability Assessment in the Tox21 HEK293 Progesterone Receptor (PR) Agonism Beta-lactamase Follow-Up Assay (AID 2283935);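 note: signal loss means lower viability so actives are cytotoxic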
How it was run: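 Run multiplexed with the beta-lactamase FRET read, this endpoint measures ATP by CellTiter-Glo luminescence (30 min, room temperature). PR-UAS-bla HEK293T cells received compound 6 hr after plating and were then incubated 16 hr at 37C in 2% stripped serum.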

[10] = TOX21_PR_BLA_Followup_Antagonist_viability: Viability Assessment in the Tox21 HEK293 Progesterone Receptor (PR) Antagonism Beta-lactamase Follow-Up Assay (AID 2283936);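 note: cells exposed to compound with R5020 agonist for 16 h; hits lower the luminescence signal meaning cytotoxicity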
How it was run: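 PR-UAS-bla HEK293T cells in medium with 2% charcoal-stripped FBS were treated with compounds plus R5020 for 16 hr at 37C. After the beta-lactamase read, CellTiter-Glo was added to the same wells and luminescence read after 30 min at room temperature.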

PGR (gene 5241) = PGR (gene 5241) (UniProt P06401); assay: TOX21_PR_LUC_Followup_Antagonist: Tox21 HEK293 Progesterone Receptor (PR) Antagonism Luciferase Follow-Up Assay (AID 2283938);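 note: curve fitted upward as signal gain over DMSO baseline despite antagonist label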
PGR (gene 5241), sequence (P06401 whole entry, looked up): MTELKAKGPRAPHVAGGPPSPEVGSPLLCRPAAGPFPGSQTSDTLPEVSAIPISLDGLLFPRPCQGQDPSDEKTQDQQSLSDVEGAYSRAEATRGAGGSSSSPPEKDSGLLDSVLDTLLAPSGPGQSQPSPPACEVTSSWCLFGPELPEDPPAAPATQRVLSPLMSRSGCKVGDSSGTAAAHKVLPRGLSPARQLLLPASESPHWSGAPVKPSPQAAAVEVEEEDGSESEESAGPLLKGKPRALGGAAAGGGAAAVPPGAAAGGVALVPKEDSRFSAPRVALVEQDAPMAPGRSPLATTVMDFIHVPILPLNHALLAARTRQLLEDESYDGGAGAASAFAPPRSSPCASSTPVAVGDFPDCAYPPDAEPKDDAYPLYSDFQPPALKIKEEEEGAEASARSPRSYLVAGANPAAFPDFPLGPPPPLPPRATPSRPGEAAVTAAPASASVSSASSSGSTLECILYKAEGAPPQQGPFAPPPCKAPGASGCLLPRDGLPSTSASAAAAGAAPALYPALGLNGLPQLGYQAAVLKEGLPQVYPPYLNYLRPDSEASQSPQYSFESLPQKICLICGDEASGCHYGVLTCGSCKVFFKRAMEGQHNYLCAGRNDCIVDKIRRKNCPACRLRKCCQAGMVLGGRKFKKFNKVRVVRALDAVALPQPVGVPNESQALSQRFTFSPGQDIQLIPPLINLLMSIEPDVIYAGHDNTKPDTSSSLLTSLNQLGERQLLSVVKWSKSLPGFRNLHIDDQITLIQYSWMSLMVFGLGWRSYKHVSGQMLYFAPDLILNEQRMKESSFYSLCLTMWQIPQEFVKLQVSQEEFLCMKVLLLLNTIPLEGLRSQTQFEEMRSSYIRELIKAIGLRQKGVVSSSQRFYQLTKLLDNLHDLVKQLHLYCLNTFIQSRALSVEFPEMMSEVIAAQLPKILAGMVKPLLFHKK
How it was run: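 HEK293-PR-A-luc cells were precultured 5 days in medium with 10% charcoal-stripped FBS, seeded 3,000/well, then exposed to compounds in DMSO for 16 h at 37C. Luciferase was read by ONE-Glo luminescence after 30 min at room temperature.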

[11] = TOX21_PR_LUC_Followup_Antagonist_viability: Viability Assessment in the Tox21 HEK293 Progesterone Receptor (PR) Antagonism Luciferase Follow-Up Assay (AID 2283940)
How it was run: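 Viability counter-readout: cellular ATP measured by luciferase luminescence after 16 h compound exposure at 37C of HEK293-PR-A-luc cells, which had been cultured in charcoal-stripped serum and seeded 5 h beforehand.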

[12] = TOX21_PR_LUC_Followup_Agonist_viability: Viability Assessment in the Tox21 HEK293 Progesterone Receptor (PR) Agonism Luciferase Follow-Up Assay (AID 2283941);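 note: loss of signal means cytotoxicity so actives lower viability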
How it was run: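 Cytotoxicity counter-readout in the PR-A luciferase reporter line HEK293, with 16 h compound exposure at 37C after cells were cultured in charcoal-stripped serum. Cellular ATP quantified by CellTiter-Glo luminescence.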

[13] = target: Thyroid hormone receptor alpha (Rattus norvegicus) + Thyroid hormone receptor beta (Rattus norvegicus) (UniProt P18113+P63059); assay: TOX21_TR_LUC_GH3_Agonist_Followup: Tox21 GH3 Thyroid Hormone Receptor Agonism Luciferase Follow-Up Assay (AID 2283939)
Thyroid hormone receptor alpha (Rattus norvegicus) + Thyroid hormone receptor beta (Rattus norvegicus), sequence (P63059 whole entry, looked up): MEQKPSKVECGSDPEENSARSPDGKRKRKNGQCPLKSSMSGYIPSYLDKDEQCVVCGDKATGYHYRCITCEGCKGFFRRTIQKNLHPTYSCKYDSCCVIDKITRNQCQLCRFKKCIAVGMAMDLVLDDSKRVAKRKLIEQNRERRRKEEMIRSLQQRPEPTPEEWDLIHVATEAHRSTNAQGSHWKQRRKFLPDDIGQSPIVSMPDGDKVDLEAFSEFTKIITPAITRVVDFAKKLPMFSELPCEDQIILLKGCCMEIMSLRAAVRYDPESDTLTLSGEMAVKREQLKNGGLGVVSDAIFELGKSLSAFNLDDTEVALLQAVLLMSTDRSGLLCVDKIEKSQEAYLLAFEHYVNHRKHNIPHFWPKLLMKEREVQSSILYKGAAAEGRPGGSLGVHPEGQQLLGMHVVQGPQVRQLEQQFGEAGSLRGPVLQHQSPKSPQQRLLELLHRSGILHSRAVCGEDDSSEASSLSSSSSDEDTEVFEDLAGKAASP
Thyroid hormone receptor alpha (Rattus norvegicus) + Thyroid hormone receptor beta (Rattus norvegicus), sequence (P18113 whole entry, looked up): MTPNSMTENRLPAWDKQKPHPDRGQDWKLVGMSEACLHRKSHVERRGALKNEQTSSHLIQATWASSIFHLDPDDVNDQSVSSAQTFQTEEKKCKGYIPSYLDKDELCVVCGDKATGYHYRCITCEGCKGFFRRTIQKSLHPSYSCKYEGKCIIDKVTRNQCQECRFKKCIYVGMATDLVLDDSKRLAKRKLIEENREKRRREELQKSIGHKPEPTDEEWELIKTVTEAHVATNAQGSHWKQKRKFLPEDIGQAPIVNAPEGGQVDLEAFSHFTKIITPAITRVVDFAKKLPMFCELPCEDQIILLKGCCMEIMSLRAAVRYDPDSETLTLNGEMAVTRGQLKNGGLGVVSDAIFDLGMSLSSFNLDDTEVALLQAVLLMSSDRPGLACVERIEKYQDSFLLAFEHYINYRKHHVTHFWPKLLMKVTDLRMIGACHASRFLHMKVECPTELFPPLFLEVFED
How it was run: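 Agonist-mode confirmatory run: 15 concentrations (5 nM to 92 uM final) on GH3 rat pituitary cells, 24 h at 37C/5% CO2, T3 as positive control. Luminescence read with ONE-Glo after 30 min.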

THRA (gene 7067) = THRA (gene 7067) (UniProt P10827); assay: TOX21_TRA_COA_Agonist_Followup_ratio: Tox21 Thyroid Hormone Receptor alpha Agonism through Coactivator Recruitment Follow-Up Assay, Ratio (AID 2283948; active = hit-call score of the fitted dose curve at least 0.9, where 1 is the maximum; inactive = score below 0.9)
THRA (gene 7067), sequence (P10827 whole entry, looked up, the tested form may be a part): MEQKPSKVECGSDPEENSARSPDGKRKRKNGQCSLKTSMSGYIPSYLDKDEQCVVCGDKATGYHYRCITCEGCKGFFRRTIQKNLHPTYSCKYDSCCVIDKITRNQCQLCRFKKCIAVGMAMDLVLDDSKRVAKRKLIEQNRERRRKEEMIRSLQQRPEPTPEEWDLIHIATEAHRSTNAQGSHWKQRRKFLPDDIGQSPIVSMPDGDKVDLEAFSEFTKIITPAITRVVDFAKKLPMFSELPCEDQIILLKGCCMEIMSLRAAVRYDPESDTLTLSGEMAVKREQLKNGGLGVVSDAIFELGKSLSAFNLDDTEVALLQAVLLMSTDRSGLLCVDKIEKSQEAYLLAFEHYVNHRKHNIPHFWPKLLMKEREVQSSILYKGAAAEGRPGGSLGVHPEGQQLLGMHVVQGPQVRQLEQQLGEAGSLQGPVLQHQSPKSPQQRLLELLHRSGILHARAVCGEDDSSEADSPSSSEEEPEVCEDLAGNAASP
How it was run: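 Read-out is the 520/495 nm emission ratio (ex 340 nm), scaled between DMSO-only wells as 0% and T3 wells as 100%. It reflects fluorescein-SRC-2 peptide recruitment to GST-TRα LBD detected via terbium anti-GST antibody.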

THRB (gene 7068) [14] = target: THRB (gene 7068) (UniProt P10828); assay: TOX21_TRB_BLA_Agonist_Followup_ratio: Tox21 Thyroid Hormone Receptor beta Agonism Beta-lactamase (BLA) Follow-Up Assay, Ratio (AID 2283954)
THRB (gene 7068), sequence (P10828 whole entry, looked up, the tested form may be a part): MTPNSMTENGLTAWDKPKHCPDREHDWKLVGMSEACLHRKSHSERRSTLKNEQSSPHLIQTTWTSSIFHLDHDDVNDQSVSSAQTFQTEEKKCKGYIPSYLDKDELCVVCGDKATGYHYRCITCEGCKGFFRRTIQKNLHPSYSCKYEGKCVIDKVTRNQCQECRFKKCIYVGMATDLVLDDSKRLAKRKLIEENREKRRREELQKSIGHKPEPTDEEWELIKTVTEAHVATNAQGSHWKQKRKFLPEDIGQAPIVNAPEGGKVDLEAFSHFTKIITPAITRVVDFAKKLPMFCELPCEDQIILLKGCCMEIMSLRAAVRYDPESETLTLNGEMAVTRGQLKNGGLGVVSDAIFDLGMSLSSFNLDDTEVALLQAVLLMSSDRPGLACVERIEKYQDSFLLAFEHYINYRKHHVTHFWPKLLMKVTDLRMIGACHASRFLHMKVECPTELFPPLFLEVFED
How it was run: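 Agonist mode: compounds (11-point, triplicate) incubated 18 h with HEK293T cells carrying GAL4-DBD/human TRβ-LBD and UAS-β-lactamase. Blue/green (460/530 nm) FRET ratio read after 2 h CCF4-AM loading; CellTiter-Glo viability run in the same plates.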

THRB (gene 7068) [15] = target: THRB (gene 7068) (UniProt P10828); assay: TOX21_TRB_COA_Agonist_Followup_ratio: Tox21 Thyroid Hormone Receptor beta Agonism through Coactivator Recruitment Follow-Up Assay, Ratio (AID 2283963; active = hit-call score of the fitted dose curve at least 0.9, where 1 is the maximum; inactive = score below 0.9)
How it was run: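 First, the GST-fused TRβ ligand-binding domain (5.0 nM) was incubated with test compound in 0.10% BSA. Next, fluorescein-tagged SRC-2 peptide (200 nM) and terbium anti-GST antibody (2 nM) were added. Finally, TR-FRET emission ratios were normalized against DMSO and T3 controls.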

[16] = target: Retinoic acid receptor RXR-alpha (Homo sapiens) (UniProt P19793); assay: TOX21_TR_RXR_BLA_Agonist_Followup_ratio: Tox21 Thyroid Hormone Receptor beta Retinoid X Receptor alpha (RXRa) Agonism Beta-lactamase (BLA) Follow-Up Assay, Ratio (AID 2283968)
Retinoic acid receptor RXR-alpha (Homo sapiens), sequence (P19793 whole entry, looked up): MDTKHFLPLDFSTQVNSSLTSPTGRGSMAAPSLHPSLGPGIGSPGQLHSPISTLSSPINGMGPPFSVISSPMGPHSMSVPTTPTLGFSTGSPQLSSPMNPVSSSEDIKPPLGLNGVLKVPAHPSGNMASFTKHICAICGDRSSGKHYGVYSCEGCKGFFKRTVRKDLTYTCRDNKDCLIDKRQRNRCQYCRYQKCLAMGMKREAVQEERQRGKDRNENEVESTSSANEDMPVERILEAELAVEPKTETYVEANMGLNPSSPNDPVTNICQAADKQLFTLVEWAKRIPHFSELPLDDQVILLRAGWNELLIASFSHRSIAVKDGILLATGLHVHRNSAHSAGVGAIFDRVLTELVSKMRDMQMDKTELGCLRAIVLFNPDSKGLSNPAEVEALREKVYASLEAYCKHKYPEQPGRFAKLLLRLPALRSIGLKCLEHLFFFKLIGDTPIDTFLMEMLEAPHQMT
How it was run: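 Agonist mode: compounds given to RXRa-bla HEK293T cells at 11 concentrations, triplicate, 16 h at 37C/5% CO2. Readout is the 460:530 nm blue/green ratio after 2 h substrate loading at room temperature; DMSO baseline, 9-cis retinoic acid control.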

[17] = TOX21_TR_RXR_BLA_Agonist_Followup_viability: Viability Assessment in the Tox21 Thyroid Hormone Receptor beta Retinoid X Receptor alpha (RXRa) Agonism Beta-lactamase (BLA) Follow-Up Assay (AID 2283970)
How it was run: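 CellTiter-Glo ATP luciferase read-out of cell viability, multiplexed with the beta-lactamase reporter run. RXRa-bla HEK293T cells in charcoal-stripped serum medium were exposed 16 h at 37C; data fitted both directions relative to DMSO.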

[18] = CCTE_Harrill_HTTr_CellCount_MCF7: CCTE's Cell Proliferation Assessment for the High-Throughput Transcriptomics (HTTr) Platform, Harrill Lab (AID 2284012);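 note: cells exposed to compound for six hours; intended direction is loss of nuclei count meaning fewer cells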
How it was run: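 Cell count from high-content imaging of Hoechst-labeled nuclei serves as viability/growth readout. Chemicals were applied to MCF-7 cells in eight concentrations for six hours, with fitting in both directions relative to DMSO.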

Measured: AC50

Cc1cccc(C)c1NC(=O)c1ccccc1C(=O)O
inactive: [1] | [2] | [3] | [4] | [5] | [6] | [7]

OC(CN1CCC(Cc2ccc(F)cc2)CC1)c1ccc(Cl)cc1 (configuration not stated)
inactive: [1] | [2] | [3] | [4] | [5] | [6] | [7]

COc1cc2[nH]c(C)c(CCN3CCN(c4ccccc4)CC3)c2cc1OC
inactive: [1] | [2] | [3] | [4] | [5] | [6]

Nc1cc(-c2ccncc2)c[nH]c1=O
inactive: [1] | [2] | [3] | [4] | [5] | [6] | [7] | [8]

CN(C1CCCCC1)S(=O)(=O)c1ccccc1N
active: PGR (gene 5241) 24.2 µM
not listed: [8] | [13] | THRA (gene 7067) | THRB (gene 7068) [14] | THRB (gene 7068) [15] | [16] | [17] | [18]
inactive: all other assays above

O
inactive: [1] | [2] | [3] | [4] | [5] | [7]

CSCC[C@H](NC(=O)[C@H](Cc1ccc(OS(=O)(=O)O)cc1)NC(=O)[C@@H](N)CC(=O)O)C(=O)NCC(=O)N[C@@H](Cc1c[nH]c2ccccc12)C(=O)N[C@@H](CCSC)C(=O)N[C@@H](CC(=O)O)C(=O)N[C@@H](Cc1ccccc1)C(N)=O
not listed: [8] | [9] | [10] | PGR (gene 5241) | [11] | [12] | [18]
inactive: all other assays above

N#CCC(=O)O
inactive: [1] | [2] | [3] | [4] | [5] | [6] | [8] | [18]
